# Rows were chosen to be rich in hits. Some 2.7% of all compounds tested hit in one or more screens of this group.
# LDHA inh: inhibitors of human lactate dehydrogenase A | P00338 | purified LDHA, NADH/diaphorase-resazurin fluorescence; active compounds read low | activity change, % (values are at about 110 or 230 µM) | 0.15% of 480,000 active; in the data active means activity change below about -30%; inconclusive means mostly about -25% to -30%;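 further: plate controls were DMSO wells for no effect and wells without enzyme for full effect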
#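 Remaining NADH was detected by diaphorase (0.133 mg/mL) converting 37 µM resazurin to fluorescent resorufin, read at 0 and 20 minutes. The preceding 5-minute room-temperature reaction used 2 nM LDHA, 0.2 mM sodium pyruvate and 0.06 mM NADH at pH 7.4.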
# A549 viability: A549 cytotoxicity, counter-screen for Nrf2 inhibitors; A549 ARE-Fluc cells, CellTiter-Fluor viability, 18-24 h; Potency, µM (top dose mostly 46 µM), for the others: top-dose activity change, negative = cytotoxicity, hits mostly inhibitors; 0.16% of 390,000 active; AID 504648; further: potency means the concentration at half of the fitted maximal effect; on the % scale 0 is the no-effect control and ±100 the full control effect
#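 Cytotoxicity counterscreen: CellTiter-Fluor fluorescence was measured in A549 ARE_Fluc cells after 18-24 h of compound exposure in a concentration series. The subsequent BugLite luminescent read reports ARE-luciferase activity.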
# Nrf2 inh: Nrf2 pathway inhibition. A549 ARE-Fluc reporter, luciferase luminescence, 18-24 h. Potency, µM (top dose mostly 46 µM), for inactives: top-dose activity change, negative = inhibition, hits mostly inhibitors. 2.1% of 360,000 active. AID 504444; further: potency means the concentration at half of the fitted maximal effect; on the % scale 0 is the no-effect control and ±100 the full control effect; nearly all actives have a fitted effect of over 60% in size
#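 Cells were seeded and rested 2 h, then exposed to compounds for 18-24 h. CellTiter-Fluor was read first as a viability measure. BugLite was added 15 min before the final luminescent read of ARE-luciferase activity in A549 cells.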
# ALOX12 inh: inhibitors of human 12S-lipoxygenase ALOX12 | Potency, µM (doses to about 108 µM), for inactives: at the top dose activity change, negative = inhibition, most hits filed as inhibitors | AID 1671190 | P18054 | 1.1% of 580,000 active | purified 12hLO, xylenol orange hydroperoxide absorbance; further: potency means the concentration at half of the fitted maximal effect; on the % scale 0 is the no-effect control and ±100 the full control effect
# Target sequence (P18054 whole entry, looked up): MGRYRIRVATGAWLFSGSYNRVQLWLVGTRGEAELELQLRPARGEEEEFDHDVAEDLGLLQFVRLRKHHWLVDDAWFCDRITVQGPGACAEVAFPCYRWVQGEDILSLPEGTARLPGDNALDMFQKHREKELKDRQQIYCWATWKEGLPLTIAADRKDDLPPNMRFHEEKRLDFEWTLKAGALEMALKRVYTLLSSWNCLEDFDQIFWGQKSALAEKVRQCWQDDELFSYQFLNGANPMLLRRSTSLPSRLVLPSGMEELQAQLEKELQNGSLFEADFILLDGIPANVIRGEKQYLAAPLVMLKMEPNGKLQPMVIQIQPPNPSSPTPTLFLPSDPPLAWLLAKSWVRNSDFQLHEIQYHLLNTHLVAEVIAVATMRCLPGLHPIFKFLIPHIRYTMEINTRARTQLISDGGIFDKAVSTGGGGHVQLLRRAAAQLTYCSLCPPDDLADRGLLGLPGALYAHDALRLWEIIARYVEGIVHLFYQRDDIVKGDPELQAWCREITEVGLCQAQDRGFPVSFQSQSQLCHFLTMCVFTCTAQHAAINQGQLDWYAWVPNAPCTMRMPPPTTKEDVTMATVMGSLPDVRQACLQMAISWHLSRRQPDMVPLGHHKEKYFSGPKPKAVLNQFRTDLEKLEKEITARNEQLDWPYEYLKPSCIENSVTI
#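 Purified human 12hLO at 150 nM in 25 mM Hepes, 0.01% Triton X-100, pH 7.0, preincubated 15 min at room temperature with compound. Reaction started with 40 uM arachidonic acid, 30 min at room temperature. Hydroperoxide measured by Fe-xylenol orange, 573/405 nm absorbance ratio.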
# ERG Ets-DNA blk: blocks human ERG Ets domain binding to DNA | 0.028% of 370,000 active | fluorescence polarization, His-ERG Ets domain / labelled DNA | Potency, µM (series often up to 76.9 µM), for inactives: top-dose FP activity, negative = inhibition, usual class: inhibitors | AID 624246; active means well fitted inhibition curve with a large enough effect in the polarisation, with a control signal flat; inconclusive means small, poorly fitted or top-dose-only effect, or effect the other way, or a change in a side signal; inactive means no such curve, though single readings can be large or run the other way; the % refers to the polarisation;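 further: polarization taken with two DNA probes labelled with fluorescein and Texas red; potency means the concentration at half of the fitted maximal effect; % of control where 0% means no effect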
#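 His-tagged ERG Ets domain (1 uM in the protein solution; 300mM KCl, 50mM Tris-HCl, 1mM EDTA, 1mM DTT, pH 7.5) received compound, then a probe mix of 5 nM fluorescein-DNA and 100nM Texas-615-DNA. Fluorescence polarization was read for both dyes.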
# Nrf2 activator: activators of Nrf2 (ARE) signaling; AREc32 ARE-luciferase reporter (MCF7-derived line), luminescence, 24 h; Potency, µM (highest dose often 46.1 µM), inactives show at the highest dose activation, actives largely listed as activators; 0.31% of 410,000 active; further: potency means the concentration at half of the fitted maximal effect; % of control where 0% means no effect; nearly all actives have a fitted effect of over 65% in size
#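 Quantitative high-throughput format: AREc32 reporter cells, 1000 per well, received compound by pin transfer and were incubated 24 hr at 37 deg C, 5% CO2, before Steady-Glo luminescence detection.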
# An asterisk follows results filed as active; u = inconclusive; x = no result given; [ ] = dose if it differs, or a comment. Unless noted, the call rests on the fitted dose curve; in most records, active means well fitted curve in the direction sought with a large enough effect; inconclusive means small, poorly fitted or top-dose-only effect, or another doubt; inactive means no such curve, though single readings can be large; an effect the other way counts as inactive or inconclusive.
SMILES,LDHA inh,A549 viability,Nrf2 inh,ALOX12 inh,ERG Ets-DNA blk,Nrf2 activator
C=C1C(=O)O[C@@H]2C[C@@H](C)[C@@H]3C=CC(=O)[C@@]3(C)[C@@H](O)[C@H]12,-9,9.2µM*,3.7µM*,0%[176 µM],-1%,-3%
COc1cc2c(cc1OC1CCCC1)NC(=O)C21CCN(C(=O)c2ccccc2)CC1,x,x,x,-17%[176 µM],x,x
CSCCCN=C=S,x,x,x,-5%[176 µM],x,x
COC(=O)C1=C(c2ccc(F)cc2OCc2ccccc2)C[C@@H]2CC[C@H]1N2C(=O)NCCOc1ccccc1Cl,-4,u,u,-6%,1%,-1%
CN(C)c1ccc(/C=C/c2cc[n+](C)c3ccccc23)cc1,16,16µM*,8.2µM*,u,163%,-1%
COC(=O)C1=C(c2ccc(F)cc2OCc2ccccc2)C[C@@H]2CC[C@H]1N2C(=O)NCc1ccccc1Cl,-4,-16%,5.2µM*,6%,-3%,0%
O=C(c1ccoc1)N1CCC2(CC1)NCc1ccccc1-n1ccnc12,x,x,x,49%,x,x
CNCC/C=C\c1cccnc1,x,x,x,25µM*,x,x
O=C1NC(=O)C(=Cc2ccc(Oc3ccc([N+](=O)[O-])cc3)cc2)C(=O)N1,-33*,1%,-10%,x,-2%,-1%
C[C@@H]1O[C@@H](O[C@H]2C[C@@H](O)[C@]3(CO)[C@H]4[C@H](O)C[C@]5(C)[C@@H](C6COC(=O)C6)CC[C@]5(O)[C@@H]4CC[C@]3(O)C2)[C@H](O)[C@H](O)[C@H]1O (stereo partly drawn),-3,u,0.41µM*,-4%,u,-4%
COc1ccc2[nH]cc(CCNCc3ccc(OC)c(OC)c3)c2c1,0,x,x,u,x,x
Cc1nc(-c2ccccc2)cc([C@H]2CN3CC[C@H]2C[C@@H]3CNC(=O)NC(C)C)n1,x,x,x,25µM*,x,x
COc1ccc([N+](=O)[O-])cc1,19,x,x,u,x,x
COC(=O)C1=C(c2ccc(F)cc2OCc2ccccc2)C[C@@H]2CC[C@H]1N2C(=O)NCc1ccc(Br)cc1,0,-22%,15µM*,-11%,3%,0%
COc1ccc(C[C@H]2NC[C@H](O)[C@@H]2OC(C)=O)cc1,x,x,x,0%,x,x
O=[N+]([O-])c1ccc(-[n+]2c(-c3ccccc3)cc(-c3ccccc3)cc2-c2ccccc2)cc1,1,0%,14%,u,-4%,-2%
CCn1ccc(C(=O)N2CCC3(CC2)c2nccn2-c2ccccc2CN3CC(C)C)n1,x,x,x,37%,x,x
O=C(/C=C/c1ccccc1)c1c(O)n(CCc2ccccc2)c(=O)[nH]c1=O,-1,u,-6%,-23%,-3%,8.9µM*
CCCCCn1c(=O)c(C(=O)Nc2ccccc2Cl)c(O)c2ccccc21,-4,1%,17%,0%,9%,16%
CC(=O)OC(C)(C)/C=C/C(=O)C(C)(O)C1C(O)CC2(C)C3CC=C4C(CC(O)C(=O)C4(C)C)C3(C)C(=O)CC12C (stereo not drawn),-1,2.9µM*,u,-17%,3%,-1%
CCC(CC)NC1CC1,5,x,x,u,x,x
O=C(Nc1ccc(Br)cc1)c1cccc(S(=O)(=O)N2CCc3ccccc32)c1,3,-22%,16µM*,u,2%,-1%
CC1c2cccn2-c2ccccc2CN1C(=O)Nc1ccc(F)cc1F (stereo not drawn),-1,x,x,-24%,x,x
CC1=CC2/C=C(\C)CCC(O)C(O)/C=C/C(=O)C23C(=O)NC(CC(C)C)C3C1C (stereo not drawn),-3,16µM*,15µM*,x,3%,u
Cc1ncc2c(n1)C[C@@H]1CC[C@H]2N1C(=O)Nc1ccc(C)c(F)c1,x,x,x,0%,x,x
SMILES,LDHA inh,A549 viability,Nrf2 inh,ALOX12 inh,ERG Ets-DNA blk,Nrf2 activator
Cc1c(C(=O)N2CCC3(CC2)OCCO3)oc2ccc(S(=O)(=O)N3CCOCC3)cc12,-8,3%,-20%,0%,-1%,0%
O=C1NC(=O)C(=Cc2ccc(Cl)cc2)C(=O)N1,x,x,x,40µM*,x,x
O=C1NC2(CCN(Cc3ccncc3)C2)OCc2ccccc21 (stereo not drawn),x,x,x,58%[176 µM],x,x
NNC(=O)c1nc[nH]c1C(=O)Nc1ccc(Cl)cc1C(=O)c1ccccc1,-4,13%,19%,29%,-6%,0%
CC[C@@]1(O)C(=O)OCc2c1cc1n(c2=O)Cc2cc3c(NC(=O)CN)cccc3nc2-1,10,-8%,2.6µM*,8%,-7%,0%
CN1CC2(Cc3c1ccc1ccccc31)C(=O)NC(=O)N(CCc1ccccc1)C2=O (stereo not drawn),41,x,x,u,x,x
COc1ccc2c(c1)CC1(CN2C)C(=O)NC(=O)N(CCc2ccccc2)C1=O (stereo not drawn),25,-8%,-9%,40µM*,-5%,1%
COc1ccc(NC(=O)NC[C@H]2C[C@@H]3CCN2C[C@@H]3c2cc(-c3ccccc3Br)nc(C)n2)cc1,x,x,x,35µM*,x,x
CCc1nc2ccc(Br)cc2c(=O)n1-c1ccccc1C(F)(F)F,-5,-5%,4%,0%,1%,0%
Cc1cccc(N2CCN(C(=O)CCNS(=O)(=O)c3ccc4c(c3)oc(=O)n4C)CC2)c1C,-6,2%,21µM*,12%,-1%,2%
CC1CCC(=O)O1 (stereo not drawn),x,x,x,3%[176 µM],x,x
O=C(c1ccncc1)N1CC2CCC(C1)N2Cc1cccc(Cl)c1,x,x,x,4%[6.33 µM],x,x
O=[S+]1([O-])NC2(CCN(Cc3ccncc3)C2)COc2ccncc21 (stereo not drawn),x,x,x,8%[6.33 µM],x,x
CN1CCC(OC(=O)Cc2ccccc2)CC1,2,-3%,-3%,u,3%,0%
O[C@H]1[C@H](NCc2ccccn2)[C@H]2CO[C@H](O2)[C@@H]1N1CCCC1,x,x,x,116%[176 µM],x,x
CC(C)c1ccc(N2C(=O)NC(=O)/C(=C\C=C\c3ccco3)C2=O)cc1,-10,u,u,10µM*,73%,5%[9.22 µM]
CC(=O)c1cn(Cc2ccccc2F)c2ccccc12,-3,-8%,5.8µM*,-29%,8%,3%
COC(=O)C1=C(c2ccc(F)cc2OCc2ccccc2)C[C@@H]2CC[C@H]1N2C(=O)NCCOc1ccc(OC)cc1,4,-12%,23µM*,1%,-25%,-2%
N#CC(C#N)=NNc1ccc(-n2ccc(C(F)(F)F)n2)cc1,-1,u,16µM*,28µM*,-9%,0%

# Bioassay records: PubChem, National Center for Advancing Translational Sciences (NCATS)
